Bioassay records as filed in PubChem BioAssay.
D1 agonist: Allosteric Agonists of the Human D1 Dopamine Receptor: qHTS; HEK293 T-REx D1 cells, calcium flux, agonist mode; activation, % at 2 µM; AID 504660, 2011; D(1A) dopamine receptor (Homo sapiens), P21728; 360,000 tested, 1% active; further: 0% is about no effect
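Agonism was scored from calcium flux recorded over 180 s (1 read/s) after pintool compound addition, following a 10-cycle baseline. Cells were inducible force-coupled HEK293 TREx D1, plated overnight at 30 C and loaded with no-wash calcium dye.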
D1 antag: Antagonist of Human D 1 Dopamine Receptor: qHTS; HEK293 TREx D1 cells, calcium flux, dopamine EC80; hits give low values; AID 504652, 2011; activity change, negative = inhibition, % at 10 µM; 360,000 tested, 3.2% active; in the data active means activity change below about -30%; further: on the % scale 0 is the no-effect control and ±100 the full control effect
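Kinetic fluorescence of a calcium dye serves as the read-out. D1-expressing Hek293 Trex cells, induced overnight at 30 C, are exposed to compound for 180 s before an EC80 dopamine addition, then read 180 s further.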
D1 potentiator: Potentiators of Human D1 Dopamine Receptor: qHTS | potentiation, % at 10 µM | AID 504651, 2011 | D(1A) dopamine receptor (Homo sapiens), P21728 | 360,000 tested, 0.036% active | HEK293 TREx D1 cells, calcium flux, dopamine EC20 potentiation; in the data active means potentiation above about 30%; further: 0% is about no effect
TRHR ag: qHTS for Small Molecule Agonists and Allosteric Enhancers of Human TRH Receptor: Primary Screen for Agonists; Thyrotropin-releasing hormone receptor (Homo sapiens), P34981; TRHR cells, calcium flux fluo-8, FDSS agonist mode; activation, % at 2 µM; 360,000 tested, 0.18% active; AID 493084, 2011; further: 0% is about no effect
Target sequence (P34981 whole entry, looked up): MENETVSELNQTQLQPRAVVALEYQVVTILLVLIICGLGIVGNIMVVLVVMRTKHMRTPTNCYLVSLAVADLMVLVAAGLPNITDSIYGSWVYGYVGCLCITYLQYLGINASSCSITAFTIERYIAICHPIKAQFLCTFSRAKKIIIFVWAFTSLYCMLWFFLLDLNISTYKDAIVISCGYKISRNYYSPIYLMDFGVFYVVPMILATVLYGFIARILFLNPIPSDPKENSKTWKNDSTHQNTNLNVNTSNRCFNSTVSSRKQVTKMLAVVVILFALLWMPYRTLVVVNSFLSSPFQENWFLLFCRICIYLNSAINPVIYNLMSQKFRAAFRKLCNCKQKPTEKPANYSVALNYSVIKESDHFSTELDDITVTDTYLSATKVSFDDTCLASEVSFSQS
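TRHR-expressing cells loaded with fluo-8 calcium dye; 23 nL library compound pin-transferred, kinetic FDSS fluorescence (Ex 480/Em 530) recorded about 180 s for agonist-induced calcium release, before a 10 nM TRH EC20 addition for potentiator mode.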
TRHR enhancer: qHTS for Small Molecule Agonists and Allosteric Enhancers of Human TRH Receptor: Primary Screen for Enhancers; TRHR cells, fluo-8 calcium fluorescence, EC20 TRH enhancement; 360,000 tested, 0.66% active; AID 493056, 2011; enhancement, % at 2 µM; in the data active means enhancement above about 30%; further: 0% is about no effect
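TRHR-expressing cells loaded with fluo-8 calcium dye were read kinetically (ex 480/em 530) during compound addition, then stimulated with an EC20 of TRH (10 nM final). Enhancement of the Gq-mediated intracellular calcium response was scored.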
Active calls of the source: *; nt = no result shown. An excerpt weighted towards active compounds, which were near 4.7% of everything screened. Unless noted, no stated cut-off is given here; in the data, active means activation above about 30%; inactive means the rest.

SMILES | D1 agonist | D1 antag | D1 potentiator | TRHR ag | TRHR enhancer
COc1ccc(-c2nc(CN3CCC(C(=O)NCCCN4CCN(c5ccccc5F)CC4)CC3)c(C)o2)cc1OC | -0.2 | -9.8 | -3.9 | -0.3 | -1.0
COc1cccc2c(=O)cn[nH]c12 | 0.8 | -52.3* | -7.0 | 0.4 | 2.0
CCCCn1c(=O)c(F)cn(Cc2ccc(OC)c([N+](=O)[O-])c2)c1=O | 74.7* | 13.0 | -5.0 | 16.9 | -5.8
CCOc1ccccc1NC(=O)NCc1ccc2c(c1)CCN2C(=O)c1ccccc1 | 4.1 | -19.9 | -3.5 | -0.9 | 11.1
CC(=O)c1cccc(NC(=O)COC(=O)CCc2ccc(S(=O)(=O)N3CCOCC3)cc2)c1 | 3.6 | -8.9 | -0.2 | 0.2 | -4.5
COC(=O)c1c(NC(=O)c2nc(SC)ncc2Cl)sc2c1CCCC2 | -1.1 | 12.4 | -0.6 | 0.1 | -1.8
CC(=O)N1C=Cc2c(c(C)c3c([nH]c4ccccc43)c2C)C1 | 57.9* | 10.4 | -6.5 | -2.2 | -0.7
CCOC(=O)CSC1=Nc2ccccc2C2=NC(CCC(=O)NCc3ccccc3)C(=O)N12 (configuration not stated) | 1.0 | -2.2 | -0.1 | -0.2 | -0.2
C=CCC(CC=C)(CNC(=O)C(=O)Nc1ccc(C(=O)OCC)cc1)c1ccccc1 | 15.0 | 4.9 | -1.5 | 4.5 | 7.4
Cc1cc2c(s1)c1cnn(Cc3c(F)cc(F)cc3F)c(=O)c1n2C | 0.0 | 4.0 | 3.1 | 0.2 | -2.3
CCCCCn1c(=N)n(CC(O)COc2cccc(C)c2)c2ccccc21 (configuration not stated) | 59.5* | -5.9 | -4.3 | 1.6 | 7.2
Cc1ccc(NC(=O)C(=O)NCC(c2ccc3c(c2)OCO3)N2CCN(C)CC2)c(C)c1 (configuration not stated) | 4.9 | 10.3 | -4.4 | 0.8 | -0.6
COc1ccc(C(=O)/C(C#N)=N/Nc2ccccc2[N+](=O)[O-])cc1 | 11.7 | -16.8 | -7.7 | 0.4 | -6.0
CCCNC(=S)Nc1ccc(Oc2ccccc2)cc1 | 5.3 | -29.8 | -3.3 | -0.3 | -2.5
CC(C)[C@H](NC(=O)N1CCn2c1nc1ccccc12)C(=O)N[C@H](Cc1ccccc1)C(=O)O | 0.8 | -2.7 | -7.6 | 0.1 | -0.5
C#CCn1c(=NC(=O)c2ccccc2[N+](=O)[O-])sc2cc(S(C)(=O)=O)ccc21 | 2.8 | -11.4 | 0.5 | -0.1 | 30.2*
COc1ccc(-c2ccc(CNc3ccc4[nH]c(=O)[nH]c4c3)o2)cc1Cl | 7.3 | -52.0* | -1.9 | -0.8 | 5.3
COc1ccc(OC)c(NC(=O)c2[nH]c(C)c(C(C)=O)c2C)c1 | -0.9 | 10.0 | -6.5 | 0.1 | -0.9
Cc1ccc(C)c(N2CCN(C(=O)CCNS(=O)(=O)c3ccc4c(c3)oc(=O)n4C)CC2)c1 | 11.3 | -35.1* | -11.8 | 0.0 | 2.2
O=C(N/N=C/c1cc([N+](=O)[O-])cc(Br)c1O)C12CC3CCC(CC(C3)C1)C2 | 122.2* | -32.0* | 14.4 | 29.2 | -1.5
O=C1/C(=C/c2cccnc2)SC(=S)N1Nc1ccccc1 | 0.7 | 2.4 | -1.4 | 0.3 | -2.9
Cc1ccc(-c2nnc(Nc3ccc(F)cc3)c3ccccc23)cc1S(=O)(=O)NC(C)C | -1.2 | -33.7* | -3.1 | -0.4 | 6.7
COc1ccc(C(=O)CC(=O)c2ccc(OC)cc2)cc1 | 1.1 | -27.7 | -5.2 | 0.7 | -1.4
CCN(CC)C(=O)c1sc2c(c1C)c(=O)n(Cc1ccccc1)c(=O)n2CC(=O)Nc1ccc(OC)cc1 | 6.5 | -34.8* | 1.4 | 5.6 | -8.6
NC(=O)CSc1nnc2sc3ccccc3n12 | 0.8 | -15.1 | 32.3* | 0.0 | 14.5
SMILES | D1 agonist | D1 antag | D1 potentiator | TRHR ag | TRHR enhancer
COc1cc([N+](=O)[O-])c(N2CCOCC2)c([N+](=O)[O-])c1OC | 9.3 | -33.5* | -8.6 | -1.1 | 5.8
Cc1cccc(CNc2ncnc3ccc(-c4ccc5c(ccn5C)c4)cc23)c1 | 0.4 | -10.9 | 0.2 | -0.3 | 2.7
CCOC(=O)C1CN(S(=O)(=O)c2ccc(C)cc2)c2ccccc2O1 (configuration not stated) | 5.9 | -45.5* | -5.7 | 1.5 | -0.5
CC12CN3CC(c4ccccc4)(CN(C1)C3c1ccc(Cl)cc1)C2=O (configuration not stated) | 0.3 | 2.3 | -0.1 | 0.7 | 3.5
O=C1C(Cl)=C(NCCN2CCCCC2)C(=O)c2ccccc21 | 0.6 | -5.6 | -5.5 | 0.1 | 0.0
CCOC(=O)CCCCNCc1ccccc1 | 0.7 | 14.1 | -6.5 | 0.5 | 30.2*
O=C(Cc1cccs1)Nc1cccc(-c2nc3ccccc3o2)c1 | 2.4 | -46.5* | -0.1 | 4.5 | -0.5
CCN(C(=O)C1CCN(S(=O)(=O)c2ccc3c(c2)oc(=O)n3C)CC1)c1cccc(C)c1 | 0.8 | -39.1* | nt | 0.3 | -5.5
Cn1ccnc1SCC(=O)Nc1cccc2ccccc12 | 1.8 | -34.4* | -6.7 | -0.4 | -7.5
CCn1c(SCC(=O)Nc2ccc(F)cc2)nnc1C1CC1 | 1.0 | -6.1 | -4.7 | -1.0 | 40.7*
COc1cc(/C=C2\CC(C(C)(C)C)C/C(=C\c3cc(OC)c(OC)c(OC)c3)C2=O)cc(OC)c1OC (configuration not stated) | 32.0* | 1.0 | -3.3 | -0.5 | 28.7
CN(CC(=O)Nc1ccccc1Cl)CC(=O)c1c(N)n(Cc2ccccc2)c(=O)n(C)c1=O | 2.1 | -31.8* | 9.2 | 0.0 | 4.0
CC(C)C(=O)c1cc2c(cc1NC(=O)c1ccccc1F)OCCO2 | 6.4 | 23.2 | 7.0 | 0.9 | 23.0
COc1ccc2[nH]cc(C(O)CN3CCN(c4ccccc4F)CC3)c2c1 (configuration not stated) | 18.5 | -61.6* | -14.6 | 0.2 | -0.1
COC(=O)c1nc(NC(=O)C(C)(C)C)n[nH]1 | 3.0 | -41.6* | -3.8 | 1.5 | 1.3
Cc1cc(=O)[nH]c(Cc2ccc(OC(C)C)cc2)n1 | 0.7 | -75.7* | -4.3 | 0.0 | 3.1
CCc1ccc2ncc3c(-c4ccc(F)cc4)nn(CC(=O)NC4CCCCC4)c3c2c1 | 2.9 | 10.5 | -1.4 | -0.8 | 4.9
Cc1ccc(CCNC(=O)c2c3c(nc4ccccc24)C(=O)N(C2CCCCC2)C3)cc1 | 1.8 | 8.7 | -5.9 | -0.6 | -1.8
Cc1ccc(C(OCC(O)CNC(C)c2ccccc2)c2ccccc2)cc1 (configuration not stated) | 13.8 | -38.2* | 4.0 | 0.8 | 10.7
COc1cccc(-n2ccn(CC(=O)Nc3ccccc3F)c(=O)c2=O)c1 | 9.2 | -21.6 | -4.2 | 0.4 | 10.2
CCOC(=O)CNC(=O)N1[C@H](c2cccs2)[C@@H](C)C(=O)[C@@H](C)[C@@H]1c1cccs1 | 2.3 | -1.8 | 3.0 | 1.7 | 0.6
CCCCCCCC1CC(CSc2ncn[nH]2)OC1=O (configuration not stated) | -1.5 | -12.9 | -6.7 | 0.0 | -2.7
